Assay results taken from PubChem BioAssay (EPA / NIEHS).
Active and inactive are the calls of the source. How the source made its calls: active means hit-call score of the fitted dose curve at least 0.9, where 1 is the maximum; inactive means score below 0.9.

Key:
Settings in all cases: mRNA level, 48 h; actives raise or lower the signal
[1] = read-out: 3-Hydroxy-3-Methylglutaryl-CoA Synthase 2 (HMGCS2), HMGCS2 (gene 3158); experiment: LTEA_HepaRG_HMGCS2: Life Technologies and Expression Analysis (LTEA) Assay for 3-Hydroxy-3-Methylglutaryl-CoA Synthase 2 (HMGCS2) using HepaRG (AID 2283504)
In short: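 This steatosis marker was read as HMGCS2 mRNA change in HepaRG cells treated 48 h with up to 100 uM chemical. Normalisation used housekeeping genes; activity in either direction was fitted relative to 0.5% DMSO vehicle.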

HGF (gene 3082) = experiment: LTEA_HepaRG_HGF: Life Technologies and Expression Analysis (LTEA) Assay for Hepatocyte Growth Facto (HGF) using HepaRG (AID 2283505)
In short: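 Using HepaRG monolayers kept in 0.5% DMSO, chemicals were tested in duplicate over eight half-log concentrations from 100 uM for 48 h. Endpoint: HGF mRNA change relative to DMSO, normalized to ACTB/GAPDH/POLR2A.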

[2] = read-out: Insulin Like Growth Factor 1 (IGF1), IGF1 (gene 3479); experiment: LTEA_HepaRG_IGF1: Life Technologies and Expression Analysis (LTEA) Assay for Insulin Like Growth Factor 1 (IGF1) using HepaRG (AID 2283506)
In short: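 Expression measured by TaqMan qRT-PCR on a Fluidigm array, with three housekeeping genes for normalisation, after 48 h treatment of HepaRG cells. Top concentration 100 uM with half-log steps, 0.5% DMSO vehicle, bidirectional fit.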

[3] = read-out: Intercellular Adhesion Molecule 1 (ICAM1), ICAM1 (gene 3383); experiment: LTEA_HepaRG_ICAM1: Life Technologies and Expression Analysis (LTEA) Assay for Intercellular Adhesion Molecule 1 (ICAM1) using HepaRG (AID 2283507)
In short: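 Using the human liver line HepaRG, compounds are tested in duplicate over 48 h at concentrations up to 100 uM. Expression is determined by TaqMan qRT-PCR, normalized to endogenous controls, and analysed relative to 0.5% DMSO vehicle.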

[4] = read-out: Insulin-like growth factor-binding protein 1 (IGFBP1), IGFBP1 (gene 3484); experiment: LTEA_HepaRG_IGFBP1: Life Technologies and Expression Analysis (LTEA) Assay for Insulin-like growth factor-binding protein 1 (IGFBP1) using HepaRG (AID 2283508)
In short: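 HepaRG, 48 h, 8 conc. (max 100 uM, half-log), duplicates, 0.5% DMSO. Readout: TaqMan qRT-PCR, ACTB/GAPDH/POLR2A normalisation. Fit: bidirectional vs DMSO.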

[5] = read-out: Interleukin 6 (IL6), IL6 (gene 3569); experiment: LTEA_HepaRG_IL6: Life Technologies and Expression Analysis (LTEA) Assay for Interleukin 6 (IL6) using HepaRG (AID 2283509)
In short: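 Transcript levels, normalized to three housekeeping genes, were quantified by qRT-PCR after 48 h chemical treatment of HepaRG cells. Eight-point half-log series from 100 uM in 0.5% DMSO, duplicates. Fitted both directions against DMSO baseline.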

[6] = read-out: Interleukin 6 Receptor (IL6R), IL6R (gene 3570); experiment: LTEA_HepaRG_IL6R: Life Technologies and Expression Analysis (LTEA) Assay for Interleukin 6 Receptor (IL6R) using HepaRG (AID 2283510);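 on AC50: TaqMan qRT-PCR signal normalized to ACTB GAPDH and POLR2A housekeeping genes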
In short: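 IL6R transcript level by qRT-PCR after 48 h chemical exposure (8-point, half-log, max 100 uM, 0.5% DMSO vehicle) of HepaRG cells in serum-free induction medium. Normalized to three housekeeping genes; curves fitted in both directions relative to DMSO.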

[7] = read-out: Potassium channel subfamily K member 1 (KCNK1), KCNK1 (gene 3775); experiment: LTEA_HepaRG_KCNK1: Life Technologies and Expression Analysis (LTEA) Assay for Potassium channel subfamily K member 1 (KCNK1) using HepaRG (AID 2283511)
In short: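 KCNK1 transcript measured by TaqMan qRT-PCR against three housekeeping genes, after HepaRG cells were treated 48 h with eight half-log concentrations (top 100 uM, 0.5% DMSO). Curves fitted bidirectionally relative to vehicle.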

[8] = read-out: Keratin 19 (KRT19), KRT19 (gene 3880); experiment: LTEA_HepaRG_KRT19: Life Technologies and Expression Analysis (LTEA) Assay for Keratin 19 (KRT19) using HepaRG (AID 2283512)
In short: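 Readout is qRT-PCR of KRT19 mRNA, normalized to ACTB, GAPDH and POLR2A, from HepaRG cells treated 48 h with eight-point half-log dilutions topping at 100 uM. Activity in either direction is scored relative to 0.5% DMSO vehicle.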

[9] = read-out: JUN Transcription Factor, JUN (gene 3725); experiment: LTEA_HepaRG_JUN: Life Technologies and Expression Analysis (LTEA) Assay for JUN Transcription Factor using HepaRG (AID 2283513)
In short: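 mRNA measured by TaqMan qRT-PCR after 48 h chemical exposure of HepaRG cultures; normalization to three housekeeping genes. Duplicate eight-point half-log curves from 100 uM in 0.5% DMSO; gain or loss fitted against DMSO baseline.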

[10] = read-out: Lipase C (LIPC), LIPC (gene 3990); experiment: LTEA_HepaRG_LIPC: Life Technologies and Expression Analysis (LTEA) Assay for Lipase C (LIPC) using HepaRG (AID 2283514)
In short: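 LIPC expression was quantified by qRT-PCR against three housekeeping genes (ACTB, GAPDH, POLR2A). Differentiated human HepaRG cells received eight half-log doses (top 100 uM, 0.5% DMSO) in duplicate for 48 h; fitting bidirectional relative to DMSO.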

[11] = read-out: Lipoprotein lipase (LPL), LPL (gene 4023); experiment: LTEA_HepaRG_LPL: Life Technologies and Expression Analysis (LTEA) Assay for Lipoprotein lipase (LPL) using HepaRG (AID 2283515)
In short: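 LPL transcript levels quantified by TaqMan qRT-PCR against three housekeeping genes after 48 h chemical treatment of HepaRG cells. Eight-point half-log series from 100 uM in 0.5% DMSO, tested in duplicate; bidirectional fitting versus vehicle.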

[12] = read-out: matrix metalloproteinase-10 (MMP10), MMP10 (gene 4319); experiment: LTEA_HepaRG_MMP10: Life Technologies and Expression Analysis (LTEA) Assay for matrix metalloproteinase-10 (MMP10) using HepaRG (AID 2283517)
In short: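 Expression measured by TaqMan qRT-PCR with ACTB/GAPDH/POLR2A normalisation after 48 h chemical exposure of HepaRG cells. Eight half-log concentrations, top 100 uM, 0.5% DMSO vehicle, duplicates; gain or loss fitted against vehicle.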

MYC, MYC (gene 4609) = experiment: LTEA_HepaRG_MYC: Life Technologies and Expression Analysis (LTEA) Assay for MYC using HepaRG (AID 2283518)
In short: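 Expression changes were scored by TaqMan qRT-PCR with ACTB, GAPDH and POLR2A normalization. Cultures in serum-free induction medium received duplicate 8-point concentration series, highest 100 uM, for 48 h; DMSO (0.5%) served as baseline.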

[13] = read-out: matrix metalloproteinase-3 (MMP3), MMP3 (gene 4314); experiment: LTEA_HepaRG_MMP3: Life Technologies and Expression Analysis (LTEA) Assay for matrix metalloproteinase-3 (MMP3) using HepaRG (AID 2283519)
In short: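 Fluidigm-based TaqMan qRT-PCR, normalized to ACTB, GAPDH and POLR2A and fitted bidirectionally versus 0.5% DMSO, measured transcript levels. Treatment: duplicate 48 h exposures of HepaRG cells, ~100,000/well, to eight half-log concentrations topping at 100 uM.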

[14] = read-out: Paternally Expressed 10 (PEG10), PEG10 (gene 23089); experiment: LTEA_HepaRG_PEG10: Life Technologies and Expression Analysis (LTEA) Assay for Paternally Expressed 10 (PEG10) using HepaRG (AID 2283520);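 on AC50: PEG10 transcript by qRT-PCR normalised to ACTB GAPDH and POLR2A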
In short: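 PEG10 transcript measured by Fluidigm qRT-PCR, normalized to three housekeeping genes, in HepaRG cells treated 48 h (highest 100 uM, half-log steps, 0.5% DMSO vehicle). Cells plated 48 h before switching to serum-free induction medium.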

[15] = read-out: Hypoxia-inducible factor 1-alpha (Homo sapiens) (UniProt Q16665); experiment: LTEA_HepaRG_HIF1A: Life Technologies and Expression Analysis (LTEA) Assay for Hypoxia-inducible factor 1 (HIF1A) Trancription factor using HepaRG (AID 2283503)
In short: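 HIF1A transcript level read by qRT-PCR (ACTB, GAPDH, POLR2A normalization) after 48 h chemical exposure of HepaRG cultures. Eight half-log concentrations, top 100 uM, 0.5% DMSO vehicle, duplicates; bidirectional curve fit against DMSO baseline.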

[16] = read-out: Nuclear factor NF-kappa-B p105 subunit (Homo sapiens) (UniProt P19838); experiment: LTEA_HepaRG_NFKB1: Life Technologies and Expression Analysis (LTEA) Assay for Nuclear Factor Kappa B Subunit 1 (NFKB1) using HepaRG (AID 2283521)
In short: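 Differentiated human HepaRG cells were exposed for 48 h in serum-free induction medium to eight concentrations (top 100 uM, half-log steps, 0.5% DMSO), in duplicate. NFKB1 mRNA was measured by TaqMan qRT-PCR, normalized to ACTB/GAPDH/POLR2A, and fitted bidirectionally against DMSO.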

[17] = read-out: MicroRNA 122 (MIR122), gene 406906; experiment: LTEA_HepaRG_MIR122: Life Technologies and Expression Analysis (LTEA) Assay for MicroRNA 122 (MIR122) using HepaRG (AID 2283516); further: the transcript read is the microRNA miR-122
In short: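 Expression measured by microfluidic qRT-PCR with three housekeeping genes for normalisation, after 48 h treatment of HepaRG cultures. Eight concentrations (top 100 uM, half-log steps, 0.5% DMSO vehicle) in duplicate; gain or loss fitted relative to vehicle.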

Measured: AC50

Hypoxia-inducible factor 1-alpha (Homo sapiens), sequence (Q16665 whole entry, looked up): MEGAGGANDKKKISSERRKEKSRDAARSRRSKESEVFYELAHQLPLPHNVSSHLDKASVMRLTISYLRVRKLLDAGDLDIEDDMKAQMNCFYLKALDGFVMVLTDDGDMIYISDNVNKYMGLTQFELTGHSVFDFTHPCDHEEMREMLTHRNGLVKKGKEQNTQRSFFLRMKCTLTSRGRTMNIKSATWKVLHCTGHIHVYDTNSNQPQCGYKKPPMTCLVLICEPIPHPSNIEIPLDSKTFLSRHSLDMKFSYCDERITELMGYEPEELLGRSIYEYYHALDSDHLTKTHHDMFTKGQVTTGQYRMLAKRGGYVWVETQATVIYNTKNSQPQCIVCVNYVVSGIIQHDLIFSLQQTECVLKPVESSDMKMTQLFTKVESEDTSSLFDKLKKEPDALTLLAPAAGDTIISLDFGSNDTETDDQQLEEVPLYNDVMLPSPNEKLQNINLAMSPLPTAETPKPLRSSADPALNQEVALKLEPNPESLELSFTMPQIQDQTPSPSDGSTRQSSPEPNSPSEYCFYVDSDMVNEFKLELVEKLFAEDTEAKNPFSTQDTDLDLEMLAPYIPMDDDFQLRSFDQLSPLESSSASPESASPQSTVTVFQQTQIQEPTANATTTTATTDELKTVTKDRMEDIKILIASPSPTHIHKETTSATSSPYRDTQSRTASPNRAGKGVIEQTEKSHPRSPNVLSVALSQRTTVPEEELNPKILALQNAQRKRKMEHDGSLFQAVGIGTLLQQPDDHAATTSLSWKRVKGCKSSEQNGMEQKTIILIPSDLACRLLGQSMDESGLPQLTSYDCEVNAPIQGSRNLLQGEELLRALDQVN
Nuclear factor NF-kappa-B p105 subunit (Homo sapiens), sequence (P19838 whole entry, looked up): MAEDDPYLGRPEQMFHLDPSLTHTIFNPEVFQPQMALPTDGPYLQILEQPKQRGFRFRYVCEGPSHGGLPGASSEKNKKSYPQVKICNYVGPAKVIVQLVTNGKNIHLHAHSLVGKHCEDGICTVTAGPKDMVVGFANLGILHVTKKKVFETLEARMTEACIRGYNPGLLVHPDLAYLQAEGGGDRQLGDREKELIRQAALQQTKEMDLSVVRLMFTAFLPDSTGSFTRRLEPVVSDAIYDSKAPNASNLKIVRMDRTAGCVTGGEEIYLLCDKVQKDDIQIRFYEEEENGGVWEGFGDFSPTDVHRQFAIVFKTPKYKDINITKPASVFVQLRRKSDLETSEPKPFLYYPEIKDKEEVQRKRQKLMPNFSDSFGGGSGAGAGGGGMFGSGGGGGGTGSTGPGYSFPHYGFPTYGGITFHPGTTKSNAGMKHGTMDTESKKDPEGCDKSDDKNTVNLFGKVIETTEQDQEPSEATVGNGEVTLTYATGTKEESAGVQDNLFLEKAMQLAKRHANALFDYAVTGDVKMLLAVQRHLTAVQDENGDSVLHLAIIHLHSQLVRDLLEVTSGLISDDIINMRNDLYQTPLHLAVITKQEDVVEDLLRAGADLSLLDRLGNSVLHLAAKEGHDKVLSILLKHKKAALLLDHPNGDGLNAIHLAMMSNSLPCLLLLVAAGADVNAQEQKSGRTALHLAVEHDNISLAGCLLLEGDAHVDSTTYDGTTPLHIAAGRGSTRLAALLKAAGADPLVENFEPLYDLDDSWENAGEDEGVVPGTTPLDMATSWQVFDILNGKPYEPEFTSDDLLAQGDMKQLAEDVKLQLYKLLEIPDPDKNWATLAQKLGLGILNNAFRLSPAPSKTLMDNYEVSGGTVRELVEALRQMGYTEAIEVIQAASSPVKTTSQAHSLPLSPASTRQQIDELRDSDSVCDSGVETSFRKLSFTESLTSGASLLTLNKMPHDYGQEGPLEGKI

Cc1ccc([N+](=O)[O-])cc1
active: [2] 17.8 µM | [14] 11.3 µM
not listed: [15] | [16] | [17]
inactive: all other assays above

Cc1ccc(N)cc1
not listed: [8] | [9] | [17]
inactive: all other assays above

CCOc1cccc(C2(N3CCN(c4ccccc4)CC3)CCC(C)CC2)c1 (stereo not drawn)
active: [13] 89.9 µM
not listed: [8] | [9] | [16] | [17]
inactive: all other assays above

Nc1ccc(Cl)cc1N
inactive: [3] | [7] | [9] | [12]
active: [1] 34.1 µM | HGF (gene 3082) 33.6 µM | [2] 25 µM | [4] 16.1 µM | [5] 73.4 µM | [6] 34.2 µM | [10] 17.3 µM | [11] 13.2 µM | [17] 21 µM | MYC, MYC (gene 4609) 13.4 µM | [13] 30.1 µM | [14] 14.2 µM | [16] 12.5 µM

Cc1ccc(N)c(N)c1
active: [8] 32.8 µM
not listed: [15]
inactive: all other assays above

CCOC(=O)[C@]1(c2ccccc2)Oc2ccccc2[C@@H]1N
active: [15] 82.2 µM | [1] 77.3 µM | [2] 80.2 µM | [4] 91.6 µM | [5] 84.8 µM | [10] 77.3 µM | [11] 50 µM | [12] 92.9 µM | MYC, MYC (gene 4609) 89.5 µM | [13] 72.8 µM | [14] 62.5 µM
inactive: HGF (gene 3082) | [3] | [6] | [7] | [17] | [16]

O=[N+]([O-])c1ccc(Oc2ccc(Cl)cc2Cl)cc1
active: [2] 50 µM | [4] 50 µM | [8] 41.1 µM | MYC, MYC (gene 4609) 32.8 µM | [14] 50 µM
not listed: [9] | [15] | [17]
inactive: all other assays above

CCC[CH2][Sn]([Cl])([CH2]CCC)[CH2]CCC
inactive: [3] | [11] | MYC, MYC (gene 4609) | [14]
active: [1] 1.24 µM | HGF (gene 3082) 50 µM | [2] 4.72 µM | [4] 2.29 µM | [5] 2.73 µM | [6] 50 µM | [7] 2.85 µM | [8] 0.297 µM | [10] 1.46 µM | [17] 12.8 µM | [12] 1.73 µM | [13] 1.87 µM | [16] 9.07 µM

O=C(O)C1C2CCC(O2)C1C(=O)O (stereo not drawn)
active: [1] 72.6 µM | [2] 73.6 µM | [4] 93.3 µM | [5] 16.5 µM | [6] 26.4 µM | [8] 50 µM | [10] 82.6 µM | [17] 74.4 µM | [13] 27.7 µM | [14] 85.7 µM
inactive: HGF (gene 3082) | [3] | [7] | [11] | MYC, MYC (gene 4609)

COc1cc(C=O)cc2c1[C@H](COC(N)=O)[C@]1(OC(C)=O)ON2C[C@H]2[C@@H]1N2C(C)=O
active: [1] 0.827 µM | [2] 0.5 µM | [3] 1.31 µM | [4] 4.86 µM | [5] 1.52 µM | [6] 24.7 µM | [8] 1.49 µM | [11] 0.272 µM | [12] 1.58 µM | [13] 1.44 µM
inactive: HGF (gene 3082) | [7] | [10] | MYC, MYC (gene 4609) | [14]

CC(C)(O)c1cnn2c(-c3ccc(F)c(-c4c(F)cccc4C#N)c3)cnc2n1
active: [1] 13.1 µM | [2] 1.35 µM | [10] 2.9 µM | [17] 13.1 µM
not listed: [9] | [15]
inactive: all other assays above

Clc1ccc(Cl)c(Cl)c1
active: [1] 50 µM | [11] 50 µM | [14] 50 µM
not listed: [8] | [9] | [16] | [17]
inactive: all other assays above

Oc1ccc2ccc3cccc4ccc1c2c34
not listed: [8] | [15]
inactive: all other assays above

CCC12COCN1COC2
not listed: [15] | [17]
inactive: all other assays above
